# Screening data as filed in PubChem BioAssay.
# RORg inh – qHTS for inhibitors of ROR gamma transcriptional activity; Drosophila S2 Gal4-RORgamma UAS-luciferase reporter, 20 h; Potency, µM (titrated, usually from 53.6 µM), without a hit: at the highest dose activity change, negative = inhibition, most hits filed as inhibitors; 310,000 tested, 5.4% active; Nuclear receptor ROR-gamma (Mus musculus), P51450; note: potency is the fitted concentration of half-maximal effect; nearly all actives have a fitted effect of over 60% in size
# Target sequence (P51450 whole entry, looked up, the tested form may be a part): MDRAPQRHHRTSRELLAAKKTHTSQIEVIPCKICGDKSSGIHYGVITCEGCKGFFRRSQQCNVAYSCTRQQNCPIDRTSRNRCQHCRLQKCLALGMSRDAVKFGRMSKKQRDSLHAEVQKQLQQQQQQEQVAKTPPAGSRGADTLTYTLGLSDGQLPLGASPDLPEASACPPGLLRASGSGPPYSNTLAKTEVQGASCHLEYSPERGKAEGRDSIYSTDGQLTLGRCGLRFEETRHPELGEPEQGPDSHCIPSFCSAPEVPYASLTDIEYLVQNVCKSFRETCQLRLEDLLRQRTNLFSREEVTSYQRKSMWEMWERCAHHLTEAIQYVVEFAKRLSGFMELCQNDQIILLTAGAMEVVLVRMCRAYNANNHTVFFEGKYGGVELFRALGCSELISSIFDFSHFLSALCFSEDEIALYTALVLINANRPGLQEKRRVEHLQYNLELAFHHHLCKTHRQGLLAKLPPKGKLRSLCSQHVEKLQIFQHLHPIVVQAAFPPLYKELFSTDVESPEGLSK
#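 Luciferase reporter read in Schneider cells carrying Gal4-RORγ (mouse) and UAS-Photinus luciferase; cells given compound 1 h before 700 uM copper sulfate induction, then incubated 20 h at ambient temperature.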
# IL-1B inflam inh – qHTS for Inhibitors of Inflammasome Signaling: IL-1-beta AlphaLISA Primary Screen. 360,000 tested, 4.7% active. THP-1 LPS/ATP IL-1B secretion, AlphaLISA, 16 h; stronger effect = lower value. activity change, % at 57.5 µM; in the data active = activity change below about -50%; inconclusive = mostly about -30% to -49%
#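 THP-1 cells pretreated 1 hr with compounds (up to 57.5 uM final), then stimulated with LPS (250 ng/mL final) plus ATP (1.25 mM final); secreted IL-1B measured by AlphaLISA after 16 hr, decreased signal indicating inhibition.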
# TDP1 cell CPT – qHTS for Inhibitors of human tyrosyl-DNA phosphodiesterase 1 (TDP1): qHTS in cells in presence of CPT; chicken DT40 Tdp1-/-;hTDP1 cells + 20 nM CPT, ATP luminescence, 48 h; Potency, µM (series often up to 46.2 µM), for inactives: at the highest dose activity change, negative = growth inhibition, most hits filed as inhibitors; 420,000 tested, 12% active; AID 686979, 2013; note: potency is the fitted concentration of half-maximal effect; nearly all actives have a fitted effect of over 55% in size
#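 Chicken DT40 Tdp1-/- cells stably complemented with human TDP1 were seeded at 400 cells/well in medium containing 20 nM camptothecin, exposed to pin-transferred compounds, and grown at 37 °C for at least 48 hr. Viability was read as ATP luminescence.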
# ELG1 repair inh – qHTS screen for small molecules that inhibit ELG1-dependent DNA repair in human embryonic kidney (HEK293T) cells expressing luciferase-tagged ELG1; Potency, µM (highest dose often 46.1 µM), for the others: at the top dose activity change, negative = inhibition, actives largely listed as inhibitors; HEK293T ELG1-luciferase reporter, luminescence, 16 h; DNA damage induced by 5-fluorouridine; 330,000 tested, 2.3% active; note: potency is the fitted concentration of half-maximal effect; nearly all actives have a fitted effect of over 55% in size
#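 Step one: seed 2,000 cells per well. Step two: pin-transfer compound or DMSO alongside 5-fluorouridine. Step three: incubate 16 hr, 37 °C, 5% CO2. Step four: add ONE-Glo, wait 30 min, read luminescence.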
# TDP1 cell noCPT – qHTS for Inhibitors of human tyrosyl-DNA phosphodiesterase 1 (TDP1): qHTS in cells in absence of CPT; DT40 Tdp1-/- hTDP1 cells, no CPT, ATP luminescence, 48 h; Potency, µM (doses to about 46.2 µM), without a hit: at the top dose activity change, negative = growth inhibition, usual class: inhibitors; 420,000 tested, 15% active; AID 686978, 2013; note: potency is the fitted concentration of half-maximal effect; nearly all actives have a fitted effect of over 55% in size
#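 No-CPT arm: Tdp1-/-;hTDP1 DT40 cells (400/well) plus compounds, incubated ≥48 hr at 37 °C. Readout CellTiter-Glo luminescence.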
# VP16 counter – VP16 counterscreen qHTS for inhibitors of ROR gamma transcriptional activity. 310,000 tested, 3.5% active. Drosophila S2 Gal4-VP16 UAS-luciferase, luminescence, 20 h. Potency, µM (top dose mostly 53.6 µM), for the others: top-dose activity, negative = inhibition, usual class: inhibitors;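 note: Gal4-VP16 expression switched on by copper sulfate through the metallothionein promoter; potency is the fitted concentration of half-maximal effect; nearly all actives have a fitted effect of over 50% in size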
# * = called active by the depositor; u = inconclusive; x = no result given; ! = a repeat was not active; [ ] = dose if it differs, or a comment. A selection: hits, their analogues and other compounds. The true share with any hit is near 21%. Unless noted, calls come from the whole dose curve; as a rule, active = well fitted curve in the direction sought with a large enough effect; inconclusive = small, poorly fitted or top-dose-only effect, or another doubt; inactive = no such curve, though single readings can be large; an effect the other way counts as inactive or inconclusive. % is set by controls: 0 for no effect and ±100 for the full control effect.
SMILES,RORg inh,IL-1B inflam inh,TDP1 cell CPT,ELG1 repair inh,TDP1 cell noCPT,VP16 counter
COCCCNC(=O)c1ccc2sc(C3=C[C@@H](O)[C@@H](O)[C@@H](CO)O3)nc2c1,x,0,1%,x,-11%,x
COc1ccc(OC)c(NC(=O)CSc2ncnc3sc(C)cc23)c1,x,-10,u,x,u,x
CC(C)(C)N(Cc1ccccc1)C(=O)COC(=O)C1CCN(c2ccc(C(F)(F)F)cn2)CC1,x,2,u,12%,15µM*,x
Cc1ccc(C(=O)CNc2ccccc2C)cc1,-29%,-28,1%,u,-9%,-5%
CC(C)NC(=O)C(=O)Nc1ccc2c(c1)N(S(=O)(=O)c1cccs1)CCC2,x,4,u,u,u,x
CCc1ccc(CNC(=O)C2CCN(S(=O)(=O)N3CCCC3)CC2)cc1,10%,13,-19%,-7%,-18%,2%
COc1ccc(S(=O)(=O)CCC(=O)N2CCN(c3ccc(C(C)=O)cc3)CC2)cc1,-5%,0,u,u,15µM*,-14%
Cc1cc(Cl)ccc1OCCCC(=O)OCC(=O)c1c(N)n(C)c(=O)n(C)c1=O,-2%,4,-3%,8%,7%,-4%
O=C(NCCc1cccc(Cl)c1)c1ccc(Cl)c([N+](=O)[O-])c1,44%,-98*,u,u,21µM*,2%
CC(NS(=O)(=O)c1ccc(OCC(=O)Nc2cccc([N+](=O)[O-])c2)cc1)c1ccccc1 (stereo not drawn),u,-4,u,u,21µM*,u
CCc1ccc(-n2nc3cc(C)c(NC(=O)c4ccccc4C)cc3n2)cc1,x,x,u,x,8.2µM*,x
Cc1nn(-c2ccccc2)c(C)c1NC(=O)COc1ccc(F)cc1Cl,u,-4,23µM*,u,21µM*,-4%
COc1cccc(CN(Cc2ccco2)C(c2ccc(F)cc2)c2nnnn2C(C)(C)C)c1 (stereo not drawn),-3%,u,u,-7%,u,2.8µM*
FC(F)(F)c1cccc(-c2nc3nc(Cl)c(Cl)nc3[nH]2)c1,10µM*,-18,7.3µM*,u,2.1µM*,5.6µM*
COCCn1c(SCC(=O)N2CCCCC2)nc2c([nH]c3ccccc32)c1=O,11%,24,-30%,16µM*,u,0%
O=C1c2ccccc2C(c2nnnn2-c2ccc3c(c2)OCCO3)N1CCc1c[nH]c2ccccc12 (stereo not drawn),x,27,18µM*,x,15µM*,x
CN(C)S(=O)(=O)c1ccc(C(=O)Nc2c(C(=O)Nc3ccc(F)cc3)oc3ccccc23)cc1,x,x,-12%,x,u,x
COCCNC(=O)c1ccc2c3n(nc2c1)-c1ccc(Cl)cc1CO3,-38%,-9,u,u,21µM*,-29%
CN(C)S(=O)(=O)c1ccc(Cl)c(C(=O)Nc2nc3ccccc3[nH]2)c1,u,-7,-24%,-13%,-23%,u
O=C(COC(=O)c1cnccn1)Nc1ncc(C(F)(F)F)cc1Cl,x,-4,13%,0%,3%,x
CC[C@H](NC(=O)[C@H](CCCN=C(N)N)NC(=O)[C@H](Cc1c[nH]c2ccccc12)NC(=O)[C@@H](N)CS)C(=O)N[C@@H](CCCN=C(N)N)C(=O)N[C@@H](Cc1ccc(O)cc1)C(N)=O,12%,x,x,x,x,-13%
COc1ccc(S(=O)(=O)N(CC(=O)Nc2cccnc2)c2ccc(Cl)cc2)cc1,x,x,3%,x,-25%,x
COC(=O)c1ccc(N2CCN(c3ccccc3)CC2)nc1,16%,12,1%,u,1%,u
CC(C)CC1Nc2ncnc(N3CCN(c4ccccn4)CC3)c2N(Cc2ccccc2)C1=O (stereo not drawn),x,-56*!,u,-11%,u,x
COc1ccc(C2=Nn3c(nnc3-c3cccc(OC)c3OC)SC2)cc1,-3%,x,x,x,x,0%
SMILES,RORg inh,IL-1B inflam inh,TDP1 cell CPT,ELG1 repair inh,TDP1 cell noCPT,VP16 counter
CCCC(CCC)C(=O)Nc1cccc(-c2cn3cccnc3n2)c1,x,x,u,x,-15%,x
CC(C)N(Cc1ccccc1)C(=O)COC(=O)C1CCN(c2ccc(C(F)(F)F)cn2)CC1,x,6,16µM*,6%,18µM*,x
CN1C(=O)C(C)(C)c2cc(S(=O)(=O)N3CCCC(C(=O)NCc4ccc(Cl)cc4)C3)ccc21 (stereo not drawn),38%,5,u,15µM*,u,3%
CN(Cc1ccccc1)Cc1nc2c(c(=O)n(C)c(=O)n2C)n1CCCc1ccccc1,u,-24,18µM*,-13%,16µM*,-3%
N#Cc1ccc2sn(-c3ccccc3)c(=O)c2c1,x,19,3.7µM*,x,4.6µM*,x
CCCCN(C(=O)C1CCCO1)c1c(N)n(CC(C)C)c(=O)[nH]c1=O (stereo not drawn),x,22,18%,9%,13%,x
Nc1c(C(=O)NCc2ccco2)nnn1Cc1ccccc1,16%,-13,1%,x,-12%,18%
COc1ccc(-c2cc(C(=O)Nc3ccc(C(N)=O)cc3)c3ccccc3n2)cc1,16%,x,8.2µM*,u,6.5µM*,0%
Cc1cccc(NC(=O)COC(=O)c2ccccc2-c2nc3ccccc3s2)c1C,50%,0,u,u,u,1%
CC(C)Cc1nc2cc(NS(=O)(=O)N(C)C)cc(C(=O)N3CCOc4ccccc4C3)c2n1C,x,x,-2%[9.04 µM],x,-15%,x
CC1CCN(C(=O)CN(Cc2ccc(F)cc2)S(C)(=O)=O)CC1,2%,-1,32%,-1%,-17%,-7%
CC(C)(C)n1nnnc1C(c1ccccc1)N1CCN(C(=O)c2ccco2)CC1 (stereo not drawn),x,-11,-2%,x,u,x
CC(C)(C)OC(=O)NCCc1nnc(SCC(=O)c2ccc(Cl)cc2)o1,u,-17,23µM*,u,u,u
